What was measured:
Assay in all cases: SPOT peptide array binding signal intensity (averaged, normalized) (arbitrary units (background-subtracted, floor 0; scale differs between SH3 domains)); higher = stronger binding of the SH3 domain to the peptide
AgAbp1 = molecular target: AgAbp1
Summary of the method: (§1)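 GST-fused SH3 domains, from four yeast species, were produced in E. coli BL21(DE3) and captured on glutathione Sepharose. Membranes of cellulose carrying synthetic 15-mer peptides, in which cysteines had been replaced by serines, were exposed to each domain at 10 μg/ml overnight at 4°C in TBS-based blocking buffer. After anti-GST antibody, an HRP anti-mouse secondary and luminol, spots were imaged and quantified using Genespotter. Binding signal is normalized and background-subtracted spot intensity, averaged over replicates, in arbitrary units that differ between domains.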

AgBbc1 = molecular target: AgBbc1
Summary of the method: as §1

AgBem1-D1 = molecular target: AgBem1-D1
Summary of the method: as §1

AgBzz1-D1 = molecular target: AgBzz1-D1
Summary of the method: as §1

AgBzz1-D2 = molecular target: AgBzz1-D2
Summary of the method: as §1

AgCyk3 = molecular target: AgCyk3
Summary of the method: as §1

AgFus1 = molecular target: AgFus1
Summary of the method: as §1

AgHof1 = molecular target: AgHof1
Summary of the method: as §1

AgHse1 = molecular target: AgHse1
Summary of the method: as §1

AgLsb1 = molecular target: AgLsb1
Summary of the method: as §1

AgLsb4 = molecular target: AgLsb4
Summary of the method: as §1

AgMyo5 = molecular target: AgMyo5
Summary of the method: as §1

AgNbp2 = molecular target: AgNbp2
Summary of the method: as §1

AgRvs167 = molecular target: AgRvs167
Summary of the method: as §1

AgSho1 = molecular target: AgSho1
Summary of the method: as §1

AgSla1-D1-D2 = molecular target: AgSla1-D1-D2
Summary of the method: as §1

AgSla1-D3 = molecular target: AgSla1-D3
Summary of the method: as §1

CaAbp1-D1 = molecular target: CaAbp1-D1
Summary of the method: as §1

CaAbp1-D2 = molecular target: CaAbp1-D2
Summary of the method: as §1

CaBbc1 = molecular target: CaBbc1
Summary of the method: as §1

CaBem1-D1 = molecular target: CaBem1-D1
Summary of the method: as §1

CaBzz1-D1 = molecular target: CaBzz1-D1
Summary of the method: as §1

CaBzz1-D2 = molecular target: CaBzz1-D2
Summary of the method: as §1

CaCyk3 = molecular target: CaCyk3
Summary of the method: as §1

CaFus1 = molecular target: CaFus1
Summary of the method: as §1

CaHof1 = molecular target: CaHof1
Summary of the method: as §1

CaHse1 = molecular target: CaHse1
Summary of the method: as §1

CaLsb1 = molecular target: CaLsb1
Summary of the method: as §1

CaLsb4 = molecular target: CaLsb4
Summary of the method: as §1

CaMyo5 = molecular target: CaMyo5
Summary of the method: as §1

CaNbp2 = molecular target: CaNbp2
Summary of the method: as §1

CaRvs167 = molecular target: CaRvs167
Summary of the method: as §1

CaRvs167-3 = molecular target: CaRvs167-3
Summary of the method: as §1

CaSho1 = molecular target: CaSho1
Summary of the method: as §1

CaSla1-D1-D2 = molecular target: CaSla1-D1-D2
Summary of the method: as §1

CaSla1-D3 = molecular target: CaSla1-D3
Summary of the method: as §1

ScAbp1 = molecular target: ScAbp1
Summary of the method: as §1

ScBbc1 = molecular target: ScBbc1
Summary of the method: as §1

ScBem1-D1 = molecular target: ScBem1-D1
Summary of the method: as §1

ScBzz1-D1 = molecular target: ScBzz1-D1
Summary of the method: as §1

ScBzz1-D2 = molecular target: ScBzz1-D2
Summary of the method: as §1

ScCyk3 = molecular target: ScCyk3
Summary of the method: as §1

ScFus1 = molecular target: ScFus1
Summary of the method: as §1

ScHof1 = molecular target: ScHof1
Summary of the method: as §1

ScHse1 = molecular target: ScHse1
Summary of the method: as §1

ScLsb1 = molecular target: ScLsb1
Summary of the method: as §1

ScLsb2 = molecular target: ScLsb2
Summary of the method: as §1

ScLsb3 = molecular target: ScLsb3
Summary of the method: as §1

ScLsb4 = molecular target: ScLsb4
Summary of the method: as §1

ScMyo3 = molecular target: ScMyo3
Summary of the method: as §1

ScMyo5 = molecular target: ScMyo5
Summary of the method: as §1

ScNbp2 = molecular target: ScNbp2
Summary of the method: as §1

ScPex13 = molecular target: ScPex13
Summary of the method: as §1

ScRvs167 = molecular target: ScRvs167
Summary of the method: as §1

ScSho1 = molecular target: ScSho1
Summary of the method: as §1

ScSla1-D1-D2 = molecular target: ScSla1-D1-D2
Summary of the method: as §1

ScSla1-D3 = molecular target: ScSla1-D3
Summary of the method: as §1

SpAbp1-D1 = molecular target: SpAbp1-D1
Summary of the method: as §1

SpBbc1 = molecular target: SpBbc1
Summary of the method: as §1

SpBzz1-D1 = molecular target: SpBzz1-D1
Summary of the method: as §1

SpBzz1-D2 = molecular target: SpBzz1-D2
Summary of the method: as §1

SpCyk3 = molecular target: SpCyk3
Summary of the method: as §1

SpHof1 = molecular target: SpHof1
Summary of the method: as §1

SpHof1-2 = molecular target: SpHof1-2
Summary of the method: as §1

SpHof1-3 = molecular target: SpHof1-3
Summary of the method: as §1

SpHse1 = molecular target: SpHse1
Summary of the method: as §1

SpLsb1 = molecular target: SpLsb1
Summary of the method: as §1

SpLsb4 = molecular target: SpLsb4
Summary of the method: as §1

SpMyo1 = molecular target: SpMyo1
Summary of the method: as §1

SpNbp2 = molecular target: SpNbp2
Summary of the method: as §1

SpPex13 = molecular target: SpPex13
Summary of the method: as §1

SpRvs167 = molecular target: SpRvs167
Summary of the method: as §1

SpSla1-D1-D2 = molecular target: SpSla1-D1-D2
Summary of the method: as §1

SpSla1-D3 = molecular target: SpSla1-D3
Summary of the method: as §1

B1: unnamed (peptide)
chain: PPIPNAPLSPAPAVP
SPOT peptide array binding signal intensity (AgAbp1): 1
SPOT peptide array binding signal intensity (AgBbc1): ≤ 0
SPOT peptide array binding signal intensity (AgBem1-D1): 18.5
SPOT peptide array binding signal intensity (AgBzz1-D1): ≤ 0
SPOT peptide array binding signal intensity (AgBzz1-D2): ≤ 0
SPOT peptide array binding signal intensity (AgCyk3): ≤ 0
SPOT peptide array binding signal intensity (AgFus1): 2
SPOT peptide array binding signal intensity (AgHof1): 1
SPOT peptide array binding signal intensity (AgHse1): 2.5
SPOT peptide array binding signal intensity (AgLsb1): 3
SPOT peptide array binding signal intensity (AgLsb4): 9
SPOT peptide array binding signal intensity (AgMyo5): 1300
SPOT peptide array binding signal intensity (AgNbp2): 3.5
SPOT peptide array binding signal intensity (AgRvs167): 0.167
SPOT peptide array binding signal intensity (AgSho1): ≤ 0
SPOT peptide array binding signal intensity (AgSla1-D1-D2): 1
SPOT peptide array binding signal intensity (AgSla1-D3): ≤ 0
SPOT peptide array binding signal intensity (CaAbp1-D1): ≤ 0
SPOT peptide array binding signal intensity (CaAbp1-D2): ≤ 0
SPOT peptide array binding signal intensity (CaBbc1): 2
SPOT peptide array binding signal intensity (CaBem1-D1): 7
SPOT peptide array binding signal intensity (CaBzz1-D1): ≤ 0
SPOT peptide array binding signal intensity (CaBzz1-D2): 10.5
SPOT peptide array binding signal intensity (CaCyk3): ≤ 0
SPOT peptide array binding signal intensity (CaFus1): 59
SPOT peptide array binding signal intensity (CaHof1): ≤ 0
SPOT peptide array binding signal intensity (CaHse1): 0.5
SPOT peptide array binding signal intensity (CaLsb1): ≤ 0
SPOT peptide array binding signal intensity (CaLsb4): ≤ 0
SPOT peptide array binding signal intensity (CaMyo5): 952
SPOT peptide array binding signal intensity (CaNbp2): 15.5
SPOT peptide array binding signal intensity (CaRvs167): ≤ 0
SPOT peptide array binding signal intensity (CaRvs167-3): 2.5
SPOT peptide array binding signal intensity (CaSho1): 9
SPOT peptide array binding signal intensity (CaSla1-D1-D2): ≤ 0
SPOT peptide array binding signal intensity (CaSla1-D3): ≤ 0
SPOT peptide array binding signal intensity (ScAbp1): 0.5
SPOT peptide array binding signal intensity (ScBbc1): ≤ 0
SPOT peptide array binding signal intensity (ScBem1-D1): ≤ 0
SPOT peptide array binding signal intensity (ScBzz1-D1): 4
SPOT peptide array binding signal intensity (ScBzz1-D2): 7.5
SPOT peptide array binding signal intensity (ScCyk3): 2.5
SPOT peptide array binding signal intensity (ScFus1): ≤ 0
SPOT peptide array binding signal intensity (ScHof1): ≤ 0
SPOT peptide array binding signal intensity (ScHse1): 1.5
SPOT peptide array binding signal intensity (ScLsb1): 2.5
SPOT peptide array binding signal intensity (ScLsb2): 4.5
SPOT peptide array binding signal intensity (ScLsb3): ≤ 0
SPOT peptide array binding signal intensity (ScLsb4): ≤ 0
SPOT peptide array binding signal intensity (ScMyo3): 2660
SPOT peptide array binding signal intensity (ScMyo5): 1550
SPOT peptide array binding signal intensity (ScNbp2): 7.5
SPOT peptide array binding signal intensity (ScPex13): 7.63e-06
SPOT peptide array binding signal intensity (ScRvs167): ≤ 0
SPOT peptide array binding signal intensity (ScSho1): ≤ 0
SPOT peptide array binding signal intensity (ScSla1-D1-D2): ≤ 0
SPOT peptide array binding signal intensity (ScSla1-D3): 1.25
SPOT peptide array binding signal intensity (SpAbp1-D1): ≤ 0
SPOT peptide array binding signal intensity (SpBbc1): 0.5
SPOT peptide array binding signal intensity (SpBzz1-D1): ≤ 0
SPOT peptide array binding signal intensity (SpBzz1-D2): 0.5
SPOT peptide array binding signal intensity (SpCyk3): 1
SPOT peptide array binding signal intensity (SpHof1): ≤ 0
SPOT peptide array binding signal intensity (SpHof1-2): 1
SPOT peptide array binding signal intensity (SpHof1-3): 1
SPOT peptide array binding signal intensity (SpHse1): 23
SPOT peptide array binding signal intensity (SpLsb1): ≤ 0
SPOT peptide array binding signal intensity (SpLsb4): ≤ 0
SPOT peptide array binding signal intensity (SpMyo1): 946
SPOT peptide array binding signal intensity (SpNbp2): ≤ 0
SPOT peptide array binding signal intensity (SpPex13): ≤ 0
SPOT peptide array binding signal intensity (SpRvs167): ≤ 0
SPOT peptide array binding signal intensity (SpSla1-D1-D2): ≤ 0
SPOT peptide array binding signal intensity (SpSla1-D3): ≤ 0

B2: unnamed (peptide)
chain: LYEAMPPTLPHRDWK
SPOT peptide array binding signal intensity (SpBzz1-D2): 0.5
SPOT peptide array binding signal intensity (SpCyk3): 3
SPOT peptide array binding signal intensity (SpHof1): 2
SPOT peptide array binding signal intensity (SpHof1-2): 2
SPOT peptide array binding signal intensity (SpHof1-3): 0.5
SPOT peptide array binding signal intensity (SpHse1): 78.5
SPOT peptide array binding signal intensity (SpLsb1): 2.25
SPOT peptide array binding signal intensity (SpLsb4): 1290
SPOT peptide array binding signal intensity (SpMyo1): 32.5
SPOT peptide array binding signal intensity (SpNbp2): 22.5
SPOT peptide array binding signal intensity (SpPex13): 38.5
SPOT peptide array binding signal intensity (SpRvs167): 282
SPOT peptide array binding signal intensity (SpSla1-D1-D2): 1
SPOT peptide array binding signal intensity (SpSla1-D3): 21
